Where “and” joins values, the source holds several entries; their conditions need not be identical. Identical values can stand only once. Results filed as inconclusive are left out. Calls of active or inactive are those of the source. Unless noted, calls come from the whole dose curve; as a rule, active = well fitted curve in either direction with a large enough effect (not every such curve was filed as active); inconclusive = small, poorly fitted or top-dose-only effect, or another doubt; inactive = flat fitted curve, though single readings scatter.
How the values were obtained:
[1] = Stat Signaling Pathway (AID 446); details: ME-180 SIE beta-lactamase reporter, IL-6 stimulated, 5 h; at 38 µM (top of the series) unless noted;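 note: ME-180 cervical cancer cells given 40 pM IL-6 alongside compound; SIE-controlled beta-lactamase reporter measured as 460/530 nm FRET emission ratio; % is set by controls: 0 for no effect and ±100 for the full control effect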
Outline: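 Reporter line: ME-180 cervical carcinoma, SIE-beta-lactamase. Treatment: compound with 40 pM IL-6, 5 hrs, 37 C, in low-serum OPTI-MEM with 10 mM HEPES pH 7.3. Detection: 460/530 nm fluorescence.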

[2] = biological target: Glucocorticoid receptor (Homo sapiens) (UniProt P04150); test: GR-GFP Redistribution (AID 450;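 active = compounds whose dose series gives a full or clear partial fitted curve of increased nuclear translocation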; note: potency is the fitted concentration of half-maximal effect); details: U2OS GR-GFP nuclear translocation, laser cytometry, 2 h
[3] = biological target: Glucocorticoid receptor (Homo sapiens) (UniProt P04150); test: GR-EFC Redistribution (AID 451; calls by dose curve; note: potency is the fitted concentration of half-maximal effect); details: CHO-K1 GR-EFC translocation, beta-gal luminescence, 2 h
Outline: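 Translocation of GR-ED fusion to nuclear EA restores b-gal, read by luminescence after 1 h room-temperature detection. Engineered CHO-K1 biosensor cells, 1,000/well, exposed 2 h at 37 C to titrations up to 46 uM final.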

[4] = biological target: Mitogen-activated protein kinase 10 (Mus musculus) (UniProt Q61831); test: JNK3 AlphaScreen Assay (AID 530);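 note: kinase came from lysate of stimulated human HepG2 cells; signal reports phosphorylation of biotinylated GST-cJun 1-79 at Ser73 with 10 µM ATP; % is set by controls: 0 for no effect and ±100 for the full control effect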
Outline: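 Room-temperature AlphaScreen kinase assay; pre-activated HepG2 lysate as JNK3 source, biotin-GST-cJun(1-79) substrate, 10 uM ATP, compound 15 min preincubation.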

[5] = biological target: 3',5'-cyclic-AMP phosphodiesterase 4B (Homo sapiens) (UniProt Q07343); test: qHTS Assay for Inhibitors of PDE-IV (AID 607; active = well fitted activation curve with a large enough effect in the main read-out, with a control signal flat, not every such curve was filed as active; note: potency is the fitted concentration of half-maximal effect)
Outline: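 Cell-based read-out of cAMP via a modified cyclic nucleotide-gated channel and membrane potential dye (535/590 nm) in HEK293 cells expressing PDE4 endogenously. Compounds tested up to 22.9 uM final; 100 uM RO 20-1724 reference.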

[6] = Cell Viability - N2a (AID 540; active = well fitted curve in the direction sought with a large enough effect; an effect the other way counts as inactive or inconclusive;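 note: cells exposed to compound for 40 h at 37 °C; nearly all actives have a fitted effect of over 45% in size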; note: potency is the fitted concentration of half-maximal effect;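 for activity change, negative = cytotoxicity: plate controls were DMSO alone for no effect and tamoxifen control for full effect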); details: N2a mouse neuroblastoma cell viability; activity change, negative = cytotoxicity: at 92.2 µM (top of the series)
Outline: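 First, 1500 N2a cells per well incubate 5 hr at 37 °C; next, compounds are added and incubated 40 hr at 37 °C; finally CellTiter-Glo is added and luminescence read after 20 min, with AC50 derived by Hill modeling.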

[7] = Cell Viability - HUV-EC-C (AID 542; active = well fitted curve in the direction sought with a large enough effect; an effect the other way counts as inactive or inconclusive; note: nearly all actives have a fitted effect of over 35% in size; note: potency is the fitted concentration of half-maximal effect; for activity change, negative = cytotoxicity: % is set by controls: 0 for no effect and ±100 for the full control effect)
Outline: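 Decrease in cellular ATP, quantified by luciferase luminescence, reflects toxicity in normal human vascular endothelial HUV-EC-C cells given compound for 40 hr in complete culture medium. Values are AC50s from concentration-response curves.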

[8] = Cell Viability - H-4-II-E (AID 543; active = well fitted curve in the direction sought with a large enough effect; an effect the other way counts as inactive or inconclusive; note: % is set by controls: 0 for no effect and ±100 for the full control effect; nearly all actives have a fitted effect of over 35% in size)
Outline: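 Here, cytotoxicity is measured in the rat hepatoma line H-4-II-E as loss of intracellular ATP after 40 hr compound treatment, detected by luciferase luminescence.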

[9] = Cell Viability - SH-SY5Y (AID 544; active = well fitted curve in the direction sought with a large enough effect; an effect the other way counts as inactive or inconclusive; note: nearly all actives have a fitted effect of over 55% in size; note: potency is the fitted concentration of half-maximal effect)
Outline: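 Cytotoxicity is scored as a concentration-dependent fall in intracellular ATP in human SH-SY5Y cells treated 40 hr in complete culture medium. Potency is expressed as AC50 from a Hill equation fit.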

[10] = Cell Viability - Renal Proximal Tubule (AID 545; active = well fitted curve in the direction sought with a large enough effect; an effect the other way counts as inactive or inconclusive; note: nearly all actives have a fitted effect of over 40% in size; note: potency is the fitted concentration of half-maximal effect;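 for activity change, negative = cytotoxicity: 0% = DMSO only and -100% = 100 µM tamoxifen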); details: renal proximal tubule cells viability; activity change, negative = cytotoxicity: at 91.7 µM (top of the series)
Outline: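 In this qHTS format, normal rat kidney-derived proximal tubule cells in complete culture medium receive compound titrations, then sit 40 hours at 37 °C before luciferase-based ATP quantitation; potency is reported as AC50 from concentration-response curves.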

[11] = Cell Viability - Mesenchymal (AID 546; active = well fitted curve in the direction sought with a large enough effect; an effect the other way counts as inactive or inconclusive;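 note: cells exposed to compound for 40 hours before reading; 0% = DMSO only and -100% = 100 µM tamoxifen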)
Outline: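 AC50 values reflect the drop in intracellular ATP in a human kidney mesenchymal line derived from normal glomeruli. Treatment lasts 40 hr at 37 °C in complete medium, and the signal comes from CellTiter-Glo luminescence.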

[12] = Cellular Toxicity (caspase-3) HepG2 (AID 654; active = well fitted curve in the direction sought with a large enough effect; an effect the other way counts as inactive or inconclusive;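 note: cells exposed to compound for 16 hours before reading; 0% = DMSO alone and 100% = caspase signal from 100 µM tamoxifen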)
Outline: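 qHTS, HepG2, 1500 cells/well, complete medium; cpd 16 h 37 °C; Caspase-Glo 3/7, 20 min RT; lum. Norm: DMSO vs 100 uM tamoxifen; AC50 Hill fit.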

[13] = Cellular Toxicity (caspase-3) Jurkat (AID 655; active = well fitted curve in the direction sought with a large enough effect; an effect the other way counts as inactive or inconclusive;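 note: cells exposed to compound for 16 h at 37 °C before reading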; note: potency is the fitted concentration of half-maximal effect)
Outline: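 qHTS in human Jurkat T-cell leukemia line: 16 hr compound treatment at 37 °C, caspase-3/7 activity measured by Caspase-Glo luminescence. AC50 derived from Hill equation.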

[14] = Cellular Toxicity (caspase-3) HUV-EC-C (AID 656; active = well fitted curve in the direction sought with a large enough effect; an effect the other way counts as inactive or inconclusive;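 note: 0% = DMSO basal and 100% = 100 µM tamoxifen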)
Outline: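 Concentration-dependent caspase 3/7 induction was assessed in HUV-EC-C cells exposed for 16 hours. Data scaled between DMSO and tamoxifen (100 uM) controls.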

[15] = Cellular Toxicity (caspase-3) SHSY5Y (AID 657; active = well fitted curve in the direction sought with a large enough effect; an effect the other way counts as inactive or inconclusive;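 note: cells exposed to compound for 16 hours at 37 °C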)
Outline: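 Readout: caspase-cleaved peptide-aminoluciferin substrate driving luciferase light in SH-SY5Y neuroblastoma cells after 16 h treatment. Response normalized to DMSO and 10 uM staurosporine controls.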

[16] = Cellular Toxicity (caspase-3) BJ (AID 658; active = well fitted curve in the direction sought with a large enough effect; an effect the other way counts as inactive or inconclusive; note: potency is the fitted concentration of half-maximal effect;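 for caspase-3 activation: 0% = DMSO basal and 100% = 10 µM staurosporine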); details: Potency: caspase-3 activation
Outline: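 Readout: Caspase-Glo 3/7 luminescence increase in BJ cells after 16 hr treatment at 37 °C. Staurosporine and tamoxifen served as positive controls; AC50 values came from Hill modelling of data normalized to DMSO and 10 uM staurosporine.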

[17] = Cellular Toxicity (caspase-3) MRC-5 (AID 659; active = well fitted curve in the direction sought with a large enough effect; an effect the other way counts as inactive or inconclusive;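 note: cells exposed to compound for 16 h at 37 °C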; note: potency is the fitted concentration of half-maximal effect;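 for caspase-3 activation: 0% = DMSO basal and 100% = 10 µM staurosporine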); details: Potency: caspase-3 activation
Outline: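 Concentration-dependent caspase 3/7 activation is measured in human normal lung fibroblasts (MRC-5) following 16-hour treatment. AC50 values come from standard Hill-equation modeling of luminescence normalized to DMSO and 10 uM staurosporine.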

[18] = Cellular Toxicity (caspase-3) SK-N-SH (AID 661; active = well fitted curve in the direction sought with a large enough effect; an effect the other way counts as inactive or inconclusive; note: potency is the fitted concentration of half-maximal effect;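 for caspase-3 activation: 0% = DMSO basal and 100% = 10 µM staurosporine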); details: SK-N-SH caspase-3 activation, qHTS; caspase-3 activation: at 91.7 µM (top of the series), DMSO as zero, staurosporine as full
Outline: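 Caspase 3/7 activation is measured as a luminescence increase from aminoluciferin released by substrate cleavage in SK-N-SH cells after 16 hr compound treatment; values are AC50 from concentration-response curves.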

[19] = Cellular Toxicity (caspase-3) H-4-II-E (AID 663; active = well fitted curve in the direction sought with a large enough effect; an effect the other way counts as inactive or inconclusive;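 note: cells exposed to compound for 16 hr before readout; 0% = DMSO basal and 100% = 100 µM tamoxifen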)
Outline: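 Apoptosis induction is scored as increased luminescence from caspase 3/7 substrate cleavage in rat hepatoma H-4-II-E cells exposed to compound for 16 hr. Activity is scaled between DMSO and 100 uM tamoxifen.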

[20] = Cell Viability - NIH 3T3 (AID 541; active = well fitted curve in the direction sought with a large enough effect; an effect the other way counts as inactive or inconclusive; note: nearly all actives have a fitted effect of over 25% in size; note: potency is the fitted concentration of half-maximal effect;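 for activity change, negative = cytotoxicity: plate controls were DMSO alone for no effect and tamoxifen positive control for full effect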); details: NIH 3T3 cell viability, qHTS; activity change, negative = cytotoxicity: at 92.2 µM (top of the series)
Outline: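 AC50 values reflect concentration-dependent loss of intracellular ATP in NIH 3T3 cells after 40 hr treatment in complete culture medium, quantified by luciferase-based luminescence.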

Chain of 3',5'-cyclic-AMP phosphodiesterase 4B (Homo sapiens) (Q07343 whole entry, looked up): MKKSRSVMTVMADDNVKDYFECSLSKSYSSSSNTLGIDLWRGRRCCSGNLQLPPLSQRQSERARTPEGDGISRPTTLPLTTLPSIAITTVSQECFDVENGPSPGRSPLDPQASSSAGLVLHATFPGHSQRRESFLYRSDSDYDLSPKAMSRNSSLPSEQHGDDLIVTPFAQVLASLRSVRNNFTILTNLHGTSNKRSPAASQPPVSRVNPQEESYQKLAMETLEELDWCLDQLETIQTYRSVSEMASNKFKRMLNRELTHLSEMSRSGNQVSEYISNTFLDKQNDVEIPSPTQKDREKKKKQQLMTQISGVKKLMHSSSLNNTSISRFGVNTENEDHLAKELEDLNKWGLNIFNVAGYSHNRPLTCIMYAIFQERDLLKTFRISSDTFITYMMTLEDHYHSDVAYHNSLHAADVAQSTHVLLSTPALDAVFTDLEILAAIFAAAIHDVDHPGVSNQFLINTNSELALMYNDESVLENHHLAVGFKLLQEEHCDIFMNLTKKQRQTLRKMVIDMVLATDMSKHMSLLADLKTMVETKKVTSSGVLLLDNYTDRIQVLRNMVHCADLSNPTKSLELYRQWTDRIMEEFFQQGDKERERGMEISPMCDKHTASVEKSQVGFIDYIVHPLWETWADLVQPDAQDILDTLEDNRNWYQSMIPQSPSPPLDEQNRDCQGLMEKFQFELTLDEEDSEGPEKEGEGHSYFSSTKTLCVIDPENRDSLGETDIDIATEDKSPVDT
Chain of Glucocorticoid receptor (Homo sapiens) (P04150 whole entry, looked up, the tested form may be a part): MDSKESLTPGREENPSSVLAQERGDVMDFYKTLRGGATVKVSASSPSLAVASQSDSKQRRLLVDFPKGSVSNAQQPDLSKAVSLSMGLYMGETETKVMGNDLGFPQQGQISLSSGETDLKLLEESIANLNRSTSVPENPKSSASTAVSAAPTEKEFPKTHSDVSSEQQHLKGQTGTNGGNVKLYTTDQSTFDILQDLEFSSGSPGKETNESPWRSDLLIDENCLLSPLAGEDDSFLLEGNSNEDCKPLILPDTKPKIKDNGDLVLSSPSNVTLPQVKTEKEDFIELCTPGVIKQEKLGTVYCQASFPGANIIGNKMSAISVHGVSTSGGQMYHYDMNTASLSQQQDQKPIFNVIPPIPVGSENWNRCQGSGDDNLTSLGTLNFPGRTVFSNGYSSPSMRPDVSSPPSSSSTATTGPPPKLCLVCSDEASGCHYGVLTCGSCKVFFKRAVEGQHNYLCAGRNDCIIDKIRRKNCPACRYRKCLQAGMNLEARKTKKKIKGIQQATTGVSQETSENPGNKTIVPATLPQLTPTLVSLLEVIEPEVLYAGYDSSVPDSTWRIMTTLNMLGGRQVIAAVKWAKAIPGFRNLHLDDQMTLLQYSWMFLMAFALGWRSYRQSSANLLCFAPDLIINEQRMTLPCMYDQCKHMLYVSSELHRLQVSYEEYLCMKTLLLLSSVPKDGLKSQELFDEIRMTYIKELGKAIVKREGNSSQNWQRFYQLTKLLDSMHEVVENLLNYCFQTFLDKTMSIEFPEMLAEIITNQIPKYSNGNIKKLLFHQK

CCCN(CCC)CCc1ccc(O)c(O)c1
inactive: activity, negative = inhibition [1] -14.3% | Potency [2] > 46 µM | Potency [3] > 46 µM | outcome [4] | Potency [5]

C[C@H](N)CN1CCc2ccc(Br)cc21
inactive: activity, negative = inhibition [1] -29.5% | Potency [2] > 46 µM | Potency [3] > 46 µM | Potency [5]

C[C@@H](Cc1ccccc1)NCCC(c1ccccc1)c1ccccc1
inactive: activity, negative = inhibition [1] -3.28% [at 17.2 µM] | outcome [4]

Cc1cc(C)cc(C(=O)OC2C[C@H]3CC[C@@H](C2)N3C)c1 (stereo partly specified)
inactive: Potency [2] > 46 µM | Potency [3] > 46 µM | outcome [4]

CCCN(CCC)C1Cc2cc(OC)c(OC)cc2C1
inactive: activity, negative = inhibition [1] 21.3% | Potency [2] > 46 µM | Potency [3] > 46 µM | outcome [4] | Potency [5]

Clc1cc(I)cc(Cl)c1NC1=NCCN1
inactive: activity, negative = inhibition [1] -14.2% | Potency [2] > 46 µM | Potency [3] > 46 µM | Potency [5]

c1ccc2c(c1)[I+]c1ccccc1-2
inactive: Potency [2] > 46 µM | Potency [3] > 46 µM | outcome [4] | Potency [5]

O=S(=O)(O)c1cc(O)ccc1O
inactive: activity, negative = inhibition [1] 11.9% [at 17.2 µM] | Potency [2] > 20.6 µM | Potency [3] > 20.6 µM | outcome [4] | Potency [5]

Cc1sc2ccccc2c1CC1=NCCN1
inactive: Potency [2] > 46 µM | Potency [3] > 46 µM | outcome [4] | Potency [5]

N#CC(C#N)=Cc1cc(O)c(O)c(O)c1
inactive: activity, negative = inhibition [1] 2.4% | Potency [2] > 46 µM | Potency [3] > 46 µM | Potency [5]

CCS(=O)(=O)Nc1cccc(C(=C2CCCCC2)c2cnc[nH]2)c1
inactive: activity, negative = inhibition [1] -26.3% | Potency [2] > 46 µM | Potency [3] > 46 µM | outcome [4] | Potency [5]

O=C1C=CC(=O)C=C1
inactive: activity, negative = inhibition [1] -5.57% | outcome [4] | Potency [6] | Potency [7] | Potency [8] | Potency [9] | Potency [10] | Potency [11] | Potency [5] | outcome [12] | Potency [13] | outcome [14] | outcome [15] | Potency [16] | Potency [17] | Potency [18] | outcome [19]

C[C@@H]1[C@@H]2Cc3ccc(O)cc3[C@@]1(C)CCN2CC1CC1
inactive: activity, negative = inhibition [1] -18.1% | Potency [2] > 46 µM | Potency [3] > 46 µM | outcome [4] | Potency [5]

CN1CCc2cc(O)cc3c2[C@H]1Cc1ccc(O)c(O)c1-3
inactive: activity, negative = inhibition [1] -18.2% | Potency [2] > 46 µM | Potency [3] > 46 µM | Potency [5]

CNC(=O)OCC[N+](C)(C)C
inactive: Potency [2] > 46 µM | Potency [3] > 46 µM | outcome [4]

CCCN(CCC)[C@@H]1CCc2cccc(O)c2C1
inactive: activity, negative = inhibition [1] -0.802% | Potency [2] > 46 µM | Potency [3] > 46 µM | outcome [4] | Potency [5]

CCN(CCCl)Cc1ccccc1Br
inactive: Potency [2] > 46 µM | Potency [3] > 46 µM | outcome [4] | Potency [5]

CCCn1c(=O)c2[nH]c(C3CCCC3)nc2n(CCCOC(=O)c2ccc(S(=O)(=O)F)cc2)c1=O
inactive: activity, negative = inhibition [1] -25.7% | Potency [2] > 46 µM | Potency [3] > 46 µM
active: Potency [5] 1.26 µM

CCC(=O)O[C@@](Cc1ccccc1)(c1ccccc1)[C@@H](C)CN(C)C
inactive: activity, negative = inhibition [1] 5.74% [at 17.2 µM] | outcome [4]

C[N+]1(C)[C@@H]2CC[C@H]1CC(OC(=O)c1c[nH]c3ccccc13)C2 (stereo partly specified)
inactive: Potency [2] > 46 µM | Potency [3] > 46 µM | outcome [4] | Potency [5]

N#CCCN
inactive: activity, negative = inhibition [1] 20.4% | Potency [2] > 46 µM | Potency [3] > 46 µM | outcome [4] | Potency [5]

CC(C)(C)c1cc(C=C(C#N)C#N)cc(C(C)(C)C)c1O
inactive: Potency [2] > 46 µM | Potency [3] > 46 µM | outcome [4]

c1ccc2cc(CC3=NCCN3)ccc2c1
inactive: activity, negative = inhibition [1] -3.81% | outcome [4] | Potency [5]

NNC(=O)c1ccc(O)cc1
inactive: activity, negative = inhibition [1] 13.1% | Potency [2] > 46 µM | Potency [3] > 46 µM | Potency [5]

CN1CCc2cccc(Cl)c2CC1
inactive: activity, negative = inhibition [1] 15.3% | Potency [2] > 46 µM | Potency [3] > 46 µM | Potency [5]

CC(=O)NBr
inactive: Potency [2] > 46 µM | Potency [3] > 46 µM | outcome [4] | Potency [5]

C[N+]1(C)CCc2cc3c(cc2[C@H]1[C@@H]1OC(=O)c2c1ccc1c2OCO1)OCO3
inactive: Potency [2] > 20.6 µM

CCCN(CCC)[C@H]1CCc2c(F)ccc(O)c2C1
inactive: activity, negative = inhibition [1] 3.16% and 1.48% | Potency [2] > 46 µM | Potency [3] > 46 µM | outcome [4] | Potency [5]

C[N+](C)(C)CC#CCN1CCCC1=O
inactive: Potency [2] > 46 µM | Potency [3] > 46 µM | outcome [4]

O=c1ccc2[nH]cc(C3=CCNCC3)c2[nH]1
inactive: Potency [2] > 46 µM | Potency [3] > 46 µM | outcome [4] | Potency [5]

N[C@@H](Cn1oc(=O)[nH]c1=O)C(=O)O
inactive: Potency [2] > 46 µM | Potency [3] > 46 µM | outcome [4]

NC(=O)COc1c(F)cc(SCCNS(=O)(=O)c2ccccc2)cc1F
inactive: Potency [2] > 46 µM | Potency [3] > 46 µM | outcome [4] | Potency [5]

O=S1(=O)N(CCN2CC=C(c3c[nH]c4cc(F)ccc34)CC2)c2cccc3c2N1CCC3
inactive: activity, negative = inhibition [1] 22.3% | Potency [2] > 46 µM | Potency [3] > 46 µM | outcome [4] | Potency [5]

NCCc1ccc(S(=O)(=O)F)cc1
inactive: Potency [2] > 46 µM | Potency [3] > 46 µM | outcome [4] | Potency [5]

CCC1(C)CC(=O)NC(=O)C1
inactive: activity, negative = inhibition [1] -0.442% [at 17.2 µM] | Potency [2] > 20.6 µM | Potency [3] > 20.6 µM | outcome [4] | Potency [5]

[O]=[Cr](=[O])([OH])[O][Cr](=[O])(=[O])[OH]
inactive: outcome [4] | Potency [11] | outcome [12] | outcome [19]
active: Potency [6] 39.8 µM and 25.1 µM | activity change, negative = cytotoxicity [6] -124% | Potency [20] 15.8 µM | activity change, negative = cytotoxicity [20] -141% and -151% | Potency [7] 3.98 µM and 20 µM and 5.01 µM | Potency [9] 316 nM and 15.8 µM and 3.98 µM | Potency [10] 2.51 µM and 7.94 µM and 501 nM | Potency [13] 31.6 µM | Potency [16] 15.8 µM | Potency [17] 20 µM and 25.1 µM | Potency [18] 20 µM | caspase-3 activation [18] 80.2%
